# From the supplement of paper PMC7726561
# The full ranking holds about 1,100 sequences; the median of “thermal melting temperature (Tm) of peptide-HLA complex” is about 58, and the lowest 2% start at about 42. This is one part of a sample in which the lowest values are shown more often than they occur.
# Biological target: HLA-A*02:01
# Test: thermal melting temperature (Tm) of peptide-HLA complex; higher = more thermostable pHLA complex
# Conditions: C1R-A*02:01
# 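Also: lysates heated 10 min at 37–73 °C, complexes pulled down with pan-HLA I antibody, peptide signal by DIA-MS relative to 37 °C, Tm where half the complex is unfolded.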
row,Sequence,thermal melting temperature [°C]
1,RVIGTLEEV,57.6
2,LLRDGIELV,57.8
3,SLLDGHFVL,40.1
4,SLLGGVLRV,55.7
5,YLSGIAHFL,62
6,FLNKEITSV,59.6
7,FVADGIFKA,41.1
8,YQIAEQFRV,61.3
9,IQDFEMPTV,50.9
10,KLGDFGLLV,60.4
11,GLLENIPRV,64.8
12,ALERLLPQV,59.2
13,AMNDILAQV,62.2
14,SQTFVNPHV,57.8
15,RLWNETVEL,63.7
16,VLIDYQRNV,60.1
17,YLPEDFIRVG,46.8
18,VLAPHLTRA,53
19,HLAIKLEQV,59.5

row,Sequence,thermal melting temperature [°C]
1,FVMETFVHL,57
2,FLDDVVHSL,58.8
3,KLLDIPGLEV,61.3
4,SIAPRMMSV,48.1
5,ALFPERITV,61.6
6,KIFEMGPVFTL,52.7
7,NLIPILKTV,56
8,TVADKIHSV,55.7
9,FLDITNPKAV,40.7
10,LLVDVEPKV,55.5
11,SIHDVTFQV,57.4
12,FLNPDEVHAI,59.9
13,ALLKIEGVYA,59.4
14,AMNISVPQV,58.1
15,ILDQKVALL,41.7
16,NIIELVHQV,57.1
17,GLLQINDKIAL,41.7
18,KQTDLEITV,57.5
19,FLMENGSITSI,58.2

row,Sequence,thermal melting temperature [°C]
1,YLLTESSKL,55.2
2,FILPHISTA,55.7
3,YLSPDLSKV,61.9
4,KLLWTTSRV,60.1
5,LLSDVRFVL,54.8
6,HLDEAIHVL,51.9
7,SLMDPNKFLLL,55.1
8,SVTSEGIKAV,46
9,LLAEDDELHL,44.2
10,ALAPGVRAV,60.2
11,QLAQFVHEV,62.3
12,SLLPFLKAV,61.9
13,WLIEDGKVVTV,58.3
14,KVIDYVPGI,58.8
15,ILANDGVLLAA,59.6
16,FTQDSNYLL,49.1
17,ELMEQVPHI,48.9
18,HLFETISQA,54.9
